We go through seven molecules from PubChem BioAssay (NCATS).

Results filed as inconclusive are left out. The source made the active and inactive calls. Calls follow the shape of the dose curve; as a rule, active = well fitted curve in the direction sought with a large enough effect; inconclusive = small, poorly fitted or top-dose-only effect, or another doubt; inactive = no such curve, though single readings can be large; an effect the other way counts as inactive or inconclusive.

The nature of assay [1]: Quantitative High-Throughput drug screen in 47 multiple myeloma cell lines against the NCATS MIPE library collection: FR4_PLB cell viability assay (AID 1918924; also: nearly all actives have a fitted effect of over 35% in size; also: potency is read from the fitted curve at half-maximal effect). In outline: (§1)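 Steps: seed 500 cells per well; pin-transfer MIPE 4.0 library; incubate 48 h at 37C, 5% CO2, humidified; add CellTiter-Glo, 5 min room temperature; read luminescence.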
A short description of assay [2]: Quantitative High-Throughput drug screen in 47 multiple myeloma cell lines against the NCATS MIPE library collection: Delta47_JCRB cell viability assay (AID 1918925; also: nearly all actives have a fitted effect of over 45% in size; also: potency is read from the fitted curve at half-maximal effect). The method in brief: (§2)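 Inhibition of cell viability is measured here. Each line was plated at 500 cells per well, treated with MIPE 4.0 drugs, kept 48 hours at 37C, then assayed for ATP content by CellTiter-Glo luminescence.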

A short description of assay [3]: Quantitative High-Throughput drug screen in 47 multiple myeloma cell lines against the NCATS MIPE library collection: EJM_DSMZ cell viability assay (AID 1918926; also: nearly all actives have a fitted effect of over 30% in size; also: potency is read from the fitted curve at half-maximal effect). The method in brief: as §2
A short description of assay [4]: Quantitative High-Throughput drug screen in 47 multiple myeloma cell lines against the NCATS MIPE library collection: AMO1_DSMZ cell viability assay (AID 1918927; also: nearly all actives have a fitted effect of over 30% in size; also: potency is read from the fitted curve at half-maximal effect). In outline: as §2
Assay [5] is described as follows: Quantitative High-Throughput drug screen in 47 multiple myeloma cell lines against the NCATS MIPE library collection: ARD_JJKsccE7 cell viability assay (AID 1918929; also: potency is read from the fitted curve at half-maximal effect). In outline: as §2
Assay [6] is described as follows: Quantitative High-Throughput drug screen in 47 multiple myeloma cell lines against the NCATS MIPE library collection: KMM1_JCRB cell viability assay (AID 1918960). Also: nearly all actives have a fitted effect of over 30% in size. Also: potency is read from the fitted curve at half-maximal effect. The method in brief:
(§3)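 Viability screen: myeloma cells (500/well) incubated 48 h at 37 °C, humidified 5% CO2, with pinned library compounds; CellTiter-Glo added, luminescence read; DMSO wells set 100%, medium-only wells 0%.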

The nature of assay [7]: Quantitative High-Throughput drug screen in 47 multiple myeloma cell lines against the NCATS MIPE library collection: JIM1_ECACC cell viability assay (AID 1918964; also: potency is read from the fitted curve at half-maximal effect). The method in brief:
as §2

A short description of assay [8]: Quantitative High-Throughput drug screen in 47 multiple myeloma cell lines against the NCATS MIPE library collection: H1112_PLB cell viability assay (AID 1918967; also: nearly all actives have a fitted effect of over 30% in size; also: potency is read from the fitted curve at half-maximal effect). In outline:
as §2

The target in assay [9] is Luciferin 4-monooxygenase (Photinus pyralis) (UniProt P08659). Description: Primary firefly luciferase (FLuc) qHTS assay for identification of artifact compounds. (AID 1845220).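 Also: plate controls were DMSO vehicle for no effect and no enzyme for full effect; nearly all actives have a fitted effect of over 60% in size.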 The method in brief:
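D-luciferin and ATP (10 uM each, final) in Tris acetate buffer pH 7.6 were incubated with compounds for 15 min at room temperature. The reaction was started with 10 nM Photinus pyralis luciferase and luminescence read after 5 min. Percent inhibition was fitted to a 4-parameter Hill equation.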

A short description of assay [10]: Primary fluorescence-based thiol-reactive (MSTI) qHTS assay for identification of artifact compounds. (AID 1845221).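 Also: thiol-reactive compounds lower the probe fluorescence signal; nearly all actives have a fitted effect of over 65% in size.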 The method in brief: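 One-hour, room-temperature, dark incubation of compound with 4 uM MSTI in PBS (pH 7.4, 2% DMSO) precedes a fluorescence read at 525 nm excitation, 598 nm emission; Hill-equation fitting yields concentration-response values.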

Assay [11] relates to Nanoluciferase (engineered Oplophorus gracilirostris luciferase). As to the kind of experiment: Primary Nanoluciferase (NLuc) qHTS assay for identification of artifact compounds. (AID 1845222).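 Also: 0% = DMSO and -100% = no enzyme.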 In outline: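 Diluted conditioned medium from NLuc-expressing S16 cells treated with compounds for 15 min at room temperature, then Nano-Glo substrate added; luminescence read after 5 min. Percent inhibition versus no-enzyme and DMSO controls fitted to 4-parameter Hill equation.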

Assay [12] in a line: Quantitative High-Throughput drug screen in 47 multiple myeloma cell lines against the NCATS MIPE library collection: JIM3_ECACC cell viability assay (AID 1918963; also: potency is read from the fitted curve at half-maximal effect; nearly all actives have a fitted effect of over 35% in size). In outline: as §1
The nature of assay [13]: Quantitative High-Throughput drug screen in 47 multiple myeloma cell lines against the NCATS MIPE library collection: JJN3_DSMZ cell viability assay (AID 1918966; also: potency is read from the fitted curve at half-maximal effect; nearly all actives have a fitted effect of over 50% in size). In outline: as §2
Assay [14] in a line: Quantitative High-Throughput drug screen in 47 multiple myeloma cell lines against the NCATS MIPE library collection: ARP1_JJKsccF8 cell viability assay (AID 1918928; also: potency is read from the fitted curve at half-maximal effect; nearly all actives have a fitted effect of over 40% in size). In outline:
as §3

Assay [15] can be described thus: Quantitative High-Throughput drug screen in 47 multiple myeloma cell lines against the NCATS MIPE library collection: Karpas620_DSMZ cell viability assay (AID 1918959). Also: nearly all actives have a fitted effect of over 30% in size. Also: potency is read from the fitted curve at half-maximal effect. In outline: as §1
The nature of assay [16]: Quantitative High-Throughput drug screen in 47 multiple myeloma cell lines against the NCATS MIPE library collection: KHM11_PLB cell viability assay (AID 1918962). Also: potency is read from the fitted curve at half-maximal effect; nearly all actives have a fitted effect of over 35% in size. In outline: as §1
Assay [17] can be described thus: Quantitative High-Throughput drug screen in 47 multiple myeloma cell lines against the NCATS MIPE library collection: INA6_PLB cell viability assay (AID 1918965; also: potency is read from the fitted curve at half-maximal effect; nearly all actives have a fitted effect of over 55% in size). The method in brief: (§4)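 CellTiter-Glo luminescence (ATP) after 48 h compound exposure, 37C/5% CO2; 500 cells/well; MIPE 4.0 approved/investigational drugs pinned in; DMSO = 100%, media only = 0% viability.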

Assay [18] can be described thus: Quantitative High-Throughput drug screen in 47 multiple myeloma cell lines against the NCATS MIPE library collection: Karpas417_ECACC cell viability assay (AID 1918961). Also: potency is read from the fitted curve at half-maximal effect. Particulars: Karpas417 myeloma viability, CellTiter-Glo ATP luminescence, 48 h; viability (% of DMSO): at 45.8 µM (top of the series). The method in brief:
as §4
On the technique in general: In ATP-based viability assays light output follows the ATP content of the culture.

Regarding `Fc1ccc(C(c2ccc(F)cc2)N2CCN(CC=Cc3ccccc3)CC2)cc1`, the Potency result in [1], in assay [2], in [3], in assay [4], in assay [5] and in assay [6] was “inactive” throughout. Also, the Potency result in [7] and in assay [8] was “inactive” each time.

Regarding `CC1=C[C@@H]2[C@@H]([C@@H](O)C[C@@]3(C)[C@H]2C[C@@H](C)[C@]3(O)C(=O)CO)[C@@]2(C)Cc3cnn(-c4ccccc4)c3C=C12`, the Potency result in [9], in assay [10] and in assay [11] was “inactive” throughout. Further, the Potency is 5.26 µM (active) in assay [4]; 0.0059 µM (active) in [5]; 0.0105 µM (active) in assay [6]; 26.4 µM (active) in assay [12]; 23.5 µM (active) in assay [13].

As for `CC1(C)C(N(O)C(=O)Nc2ccc(Cl)cc2)N(c2ccc(Cl)cc2)C(=O)N1CC(=O)NN=CC=Cc1ccc([N+](=O)[O-])o1` (stereo unspecified), the Potency in assay [1] is 13.2 µM (active); in assay [2], 7.43 µM (active); in assay [3], 16.6 µM (active); in assay [14], 7.43 µM (active); in [16], 11.8 µM (active); in assay [12], 14.8 µM (active). Besides, the values for the Potency in assay [17], in [13] and in [8] were 7.43 µM (active), 4.18 µM (active) and 9.35 µM (active), respectively. Moreover, the Potency result in assay [4], in [5], in assay [15] and in assay [6] was “inactive” in each case.

As to `N#CC(c1ccc(Cl)cc1)c1c(Cl)cc(-n2ncc(=O)[nH]c2=O)cc1Cl` (stereo unspecified), the Potency entry in assay [1] is “inactive”. Further, the Potency in assay [2] is 23.5 µM (active); in assay [3], 16.6 µM (active); in assay [4] it was 5.26 µM (active); in assay [5], 18.7 µM (active); in assay [15], 10.5 µM (active); in [6], 5.9 µM (active). The Potency is 0.372 µM (active) in assay [16], 16.6 µM (active) in assay [13] and 20.9 µM (active) in assay [8].

Take `CC(C)CN(C[C@@H](O)[C@H](Cc1ccccc1)NC(=O)O[C@H]1CO[C@H]2OCC[C@H]21)S(=O)(=O)c1ccc(N)cc1`: the Potency entry in assay [1], in assay [4], in [5], in assay [6] and in assay [7] was “inactive” each time. Moreover, the Potency in assay [2] is 1.48 µM (active); in assay [3], 5.9 µM (active); in [12], 13.2 µM (active); in [13] it was 23.5 µM (active); in [8], 2.09 µM (active).

As for `CC(=O)O[C@]1(C(C)=O)CC[C@H]2[C@@H]3C=C(Cl)C4=CC(=O)[C@@H]5C[C@H]5[C@]4(C)[C@@H]3CC[C@@]21C`, the Potency entry in [1] was “inactive”. The Potency in assay [2] was 8.33 µM (active); in assay [3] it was 11.8 µM (active); in assay [4], 10.5 µM (active); in assay [5], 23.5 µM (active); in assay [6], 18.7 µM (active); in assay [8], 9.35 µM (active). For the same molecule, the viability (% of DMSO) in assay [18] is 112% (active).

`C[C@@H]1O[C@@H](O[C@H]2CC[C@@]3(C)[C@H](CC[C@@H]4[C@H]3C[C@@H](O)[C@]3(C)[C@@H](C5=CC(=O)OC5)CC[C@]43O)C2)C[C@H](O)[C@@H]1O[C@H]1C[C@H](O)[C@H](O[C@H]2C[C@H](O)[C@@H](O)[C@@H](C)O2)[C@H](C)O1` (stereo in doubt): the Potency in assay [1] is 0.0762 µM (active); in assay [2], 0.241 µM (active); in assay [3], 0.27 µM (active); in assay [4], 0.0679 µM (active); in [14], 0.171 µM (active); in [5], 0.121 µM (active). Moreover, the Potency is 0.0762 µM (active) in assay [6]; 0.152 µM (active) in assay [18]; 0.152 µM (active) in assay [16]; 0.191 µM (active) in [12]; 0.0679 µM (active) in [7]; 0.171 µM (active) in assay [17]. Also, the Potency in assay [13] and in assay [8] was 0.34 µM (active) each time.
